From PubChem BioAssay (NCATS)
Results filed as inconclusive are left out. The source made the active and inactive calls. Calls come from the whole dose curve; as a rule, active = well fitted inhibition curve with a large enough effect; inconclusive = small, poorly fitted or top-dose-only effect; inactive = no such curve, though single readings can be large or run the other way.

molecular target: Chromobox protein homolog 1 (Homo sapiens) (UniProt P83916); test: qHTS Validation Assay for Inhibitors of HP1-beta Chromodomain Interactions with Methylated Histone Tails (AID 488953); conditions: HP1-beta chromodomain / methylated histone peptide binding assay; series mostly up to 114 µM; note: nearly all actives have a fitted effect of over 50% in size
Description: As our understanding of epigenetics expands, it is becoming clear that players in this field are potential targets for drug development. This area of epigenetic therapy has established applications for the treatment of cancer and neurological diseases. We have been involved in this field for a number of years and have performed high-throughput screens to identify the first small molecule inhibitors of protein methyltransferases. These methyltransferases target multiple substrates, and thus regulate many arms of an epigenetic pathway. The methylation of different substrates often generates docking sites for effector proteins that harbor binding domains (chromo, tudor, PHD, MBT and ANK repeats).
It has been proposed that the binding sites generated for different proteins by these post-translational modifcations mediate downstream effects on chromatin. Consistent with this theory, di- and tri-methylation of histone H3K9 facilitates the binding of heterochromatin protein HP1. The HP1 protein harbors a chromodomain that is responsible for the methyl-dependent interaction between HP1 and lysine 9 of histone H3. HP1 was first described in flies as a heterochromatin associated protein that can regulate gene silencing. It harbors a chromodomain that binds H3K9me3. In addition, it harbors a chromoshadow domain that interacts with a large number of proteins that are involved in heterochromatin formation and gene repression. There are three highly related HP1 isoforms. All three variants are associated with pericentric heterochromatin and it is not clear whether they have specific or redundant functions. MPP8 is also involved in the repression of gene in euchromatic regions (unpublished data) and like HP1 its chromodomain binds H3K9me3. MPP8 harbors an ankyrin repeat region that is likely involved in binding and recruiting interacting proteins with transcriptional repressive function, much like the chromoshadow domain of HP1 does.
We hypothesize that by inhibiting specific protein-protein interactions we will be able to develop compounds that block a single arm of an epigenetic pathway. The specificity attained by blocking a single protein-protein interaction will be far greater than that attained by blocking the enzyme that regulates one of many interactions.
Low-affinity protein-protein interactions (Kd in the single- to double-digit micromolar range) such as those discussed here have been very difficult to assay by traditional techniques such as fluorescence polarization or fluorescence resonance energy transfer. We have developed a sensitive chemiluminescence-based assay (Quinn, et al. 2009), which serves as the starting point for this project.
The following is a validation assay to identify lead compounds that can block methyl-dependent protein-protein interactions (specifically HP1-beta), which can be used as probes to analyze these methyl-driven interactions and perhaps even developed into targeted epigenetic therapies.
Assay Provider: Mark T. Bedford, MD Anderson
Screening Center PI: Austin, C.P.
Screening Center: NIH Chemical Genomics Center [NCGC]
To each well, 2 uL of HP1-beta protein (final 50 nM) and 1 uL biotinylated histone peptide trimethylated at Lys9 [b-H3(1-18)K9me3] (final 50 nM) was added in 1x PBS buffer, pH 7.4, containing 0.01% Tween-20 using a nanoliter dispenser. Formation of a protein-peptide complex proceeded at room temperature for 30 min. A Kalypsys pin-tool was employed to transfer 23 nL of library compound solution in DMSO to each well. Aurintricarboxylic acid (ATA) was used as an intraplate control with a 12-point titration in duplicate. Following a 30 min incubation of the protein-peptide complex with compounds at room temperature, a mixture of 40 ug/mL each streptavidin-coated donor and nickel chelate acceptor AlphaScreen beads (final 10 ug/mL) was added in a 1 uL dispense for a final volume of 4 uL. Plates were incubated protected from the light for 30 min at room temperature. […]
Potency is the fitted concentration of half-maximal effect.

Sequence of Chromobox protein homolog 1 (Homo sapiens) (P83916 whole entry, looked up): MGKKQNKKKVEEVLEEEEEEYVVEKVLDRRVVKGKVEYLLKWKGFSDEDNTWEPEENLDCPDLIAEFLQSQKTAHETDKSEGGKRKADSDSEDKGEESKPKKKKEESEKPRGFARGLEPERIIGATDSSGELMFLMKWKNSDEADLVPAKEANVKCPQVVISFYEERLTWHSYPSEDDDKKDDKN

Compound	Potency
Oc1cc2c(c(Cl)c1O)CCNCC2c1ccccc1 (stereo unspecified)	inactive
C1CCC(N=C(NC23CC4CC(CC(C4)C2)C3)N2CCOCC2)CC1	inactive
CC[N+](CC)(CC)CC	inactive
N#C/C(=C\c1ccc(O)c(O)c1)C(=O)Nc1ccccc1	12.6 µM (active)
N.N.O=C(O)C1(C(=O)O)CCC1.[Pt+2]	20 µM (active)
O=Nc1c(-c2c(O)[nH]c3ccccc23)[nH]c2ccccc12	3.98 µM (active)
CCc1ccc(/C=C2/SC(=S)NC2=O)cc1	12.6 µM (active)
Nc1c(S(=O)(=O)O)cc(Nc2ccc(Nc3nc(Cl)nc(Nc4ccc(S(=O)(=O)O)cc4)n3)c(S(=O)(=O)O)c2)c2c1C(=O)c1ccccc1C2=O	1.26 µM (active)
CN1C2CCCC1CC(NC(=O)c1nn(C)c3ccccc13)C2 (stereo unspecified)	inactive
Cc1cccc(/C=C/c2ccccc2)n1	inactive
O=C1c2ccccc2C(=O)c2c(NCCc3ccc(O)cc3)ccc(NCCc3ccc(O)cc3)c21	1.78 µM (active)
